Assay results taken from PubChem BioAssay AID488862 (Broad Institute, 2010).
The whole screen tested about 340,000 compounds, of which about 1,200 (0.35%) were called active. The sample holds actives, similar compounds and a random draw of the others, so the mix is not that of the screen. Values without a mark were called inactive. Cut-off read from the data, not from the text of the source: active = inhibition above about 52%; inactive = the rest.

Assay: suppresses PrP 5' UTR mRNA reporter expression (AID 488862); note: 0 = median of the neutral control wells
Conditions: cell-based PrP 5' UTR mRNA reporter, plate reader; stronger effect = higher value; concentration not given here
In the case of `COc1ccccc1C1C2=C(COC2=O)Nc2cc3c(cc21)OCO3` (stereo not drawn), the inhibition is reported as 65.7% (active).
`COc1ccc(C(=O)OCC(=O)c2cc(C)n(CC3CCCO3)c2C)cc1[N+](=O)[O-]` (stereo not drawn) gave an inhibition of -11.7%.
With `COc1ccc(C(=O)Nc2cc(C)c(NC(=O)c3ccccc3OC)cn2)cc1` the inhibition was -9.89%.
For `O=C(c1ccc2c(c1)C(=O)N(Cc1ccncc1)C2=O)N1CCN(S(=O)(=O)c2ccc(OC(F)(F)F)cc2)CC1`, the inhibition was -12.7%.
With `O=C1/C(=C/c2ccc(F)cc2)SC(=S)N1CCCC(=O)N1CCCCC1CCO` (stereo not drawn) the inhibition was -14.7%.
For `COc1cc(OC)cc(C(=O)N[C@H](C(=O)Nc2nc3ccccc3[nH]2)C(C)C)c1`, the inhibition was 67.8% (active).
`COc1ccc(NC(=O)CN(C)C(=O)c2ccc(NC3CC3)c([N+](=O)[O-])c2)cc1` showed an inhibition of -13.7%.
With `CC(=O)Nc1ccc(C(=O)OCC(=O)Nc2ccc([N+](=O)[O-])cc2C(F)(F)F)cc1` the inhibition was -18.6%.
In the case of `Cc1ccc(S(=O)(=O)N(C)CC(=O)N2CCc3ccccc32)cc1`, the inhibition is reported as -9.45%.
For `COc1ccc(OC)c(Cc2cnc3nc(N)nc(N)c3c2C)c1`, the inhibition was 65.3% (active).
Compound `CC1=C(C)CC(C(=O)NNC(=O)c2ccccc2O)C(C(=O)O)C1` (stereo not drawn) has an inhibition of -11.4%.
With `Cc1cc(NC(=O)/C=C/C(=O)N(c2ccccc2C)C(C(=O)NC2CCCC2)c2ccc(F)cc2)no1` (stereo not drawn) the inhibition was -18%.
Compound `COc1ccc(C(=O)Nc2cccc(/C=C(/CCC(=O)O)c3nc4ccccc4s3)c2)cc1` has an inhibition of -8.9%.
With `CCOC(=O)c1cnc(-n2nc(C)cc2C)nc1NNc1cc(C)nc(-c2ccccc2)n1` the inhibition was 33.9%.
In the case of `COc1ccc(-n2c(Cc3cccn3C)nnc2SCC(=O)Nc2cc(C)cc(C)c2)cc1`, the inhibition is reported as 6.37%.
Work on `Cc1noc(C)c1S(=O)(=O)Nc1ccc(C(=O)N2CCN(c3ccc(F)cc3)CC2)cc1` yielded an inhibition of 44.2%.
In the case of `COC(=O)Cc1[nH]n(-c2nc3ccccc3s2)c(=O)c1C(C)=Nc1ccc(OC)cc1`, the inhibition is reported as 80.1% (active).
`CCOC(=O)c1ccc(NC(=O)C2CC(=O)Nc3nc4ccccc4n32)cc1` (stereo not drawn) showed an inhibition of -13.3%.
`CC(C)CC[n+]1ccn(C2=C([O-])c3ccccc3C(=O)/C2=N\S(=O)(=O)c2ccccc2)c1` showed an inhibition of -17.3%.
For `O=C1[C@@H](c2ccccc2)[C@@H](c2ccccc2)N1c1cccnc1`, the inhibition was 59.7% (active).
Work on `COc1ccc(NC(=O)c2cc3nc(-c4ccccc4)cc(C)n3n2)cc1OC` yielded an inhibition of -26.9%.
In the case of `COC(=O)C(C)Sc1ccc2nnc(-c3cccc(F)c3)n2n1` (stereo not drawn), the inhibition is reported as -8.06%.
Compound `COc1ccc2oc(C(=O)OCC(=O)N(CC(C)C)c3c(N)n(Cc4ccccc4)c(=O)[nH]c3=O)c(C)c2c1` has an inhibition of 4.93%.
For `CN(C)C(=O)c1cc(Br)ccc1Cl`, the inhibition was -23.2%.
With `COc1cc(OC)cc(C(=O)N[C@H](C(=O)NNC(=O)c2ccc(Br)cc2)C(C)C)c1` the inhibition was -12.3%.
With `Cc1ccsc1C(=O)OCC(=O)c1cc(C)n(CC2CCCO2)c1C` (stereo not drawn) the inhibition was 78.7% (active).
For `CC1Cc2ccccc2N1C(=O)c1cc2sccc2n1Cc1ccccc1` (stereo not drawn), the inhibition was 59.8% (active).
`CC(C)(C)c1ccc(/C=C2\SC(=O)N=C2N)cc1` gave an inhibition of 36.2%.
